# About 83,000 compounds went through this panel and 20% of them were active in at least one assay; those are over-represented in the sample as a whole.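 In brief: 96-well plates, 48 h treatment, single concentration, percent growth endpoint.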 Unmarked numbers belong to inactive results. Calls of active or inactive are those of the source. How the source made its calls: active means growth percent below 10; inactive means the rest.
# Experiments:
# Assay in all cases: NCI-60 one-dose screen, 48 h (100 = growth as untreated, 0 = no growth, -100 = all killed)
# Settings in all cases: 10 µM unless noted
# NCI-H23 lung = system: NCI-H23 lung
# NCI-H322M lung = system: NCI-H322M lung
# HOP-62 NSCLC = system: HOP-62 NSCLC
# NCI-H460 lung = system: NCI-H460 lung
# NCI-H522 lung = system: NCI-H522 lung
# A549/ATCC NSCLC = system: A549/ATCC NSCLC
# 786-0 renal = system: 786-0 renal
# COLO 205 colon = system: COLO 205 colon
# DU-145 prostate = system: DU-145 prostate
# K-562 leukemia = system: K-562 leukemia
# MALME-3M melanoma = system: MALME-3M melanoma
# MDA-MB-231 breast = system: MDA-MB-231 breast
# RXF 393 renal = system: RXF 393 renal
# SF-268 CNS = system: SF-268 CNS
# SF-295 CNS = system: SF-295 CNS
# SF-539 CNS = system: SF-539 CNS
# UACC-257 melanoma = system: UACC-257 melanoma
# M14 melanoma = system: M14 melanoma
# NCI-H226 lung = system: NCI-H226 lung
# HOP-92 NSCLC = system: HOP-92 NSCLC
Compound,growth (NCI-H23 lung) [%],growth (NCI-H322M lung),growth (HOP-62 NSCLC),growth (NCI-H460 lung),growth (NCI-H522 lung) [%],growth (A549/ATCC NSCLC) [%],growth (786-0 renal),growth (COLO 205 colon),growth (DU-145 prostate),growth (K-562 leukemia),growth (MALME-3M melanoma),growth (MDA-MB-231 breast),growth (RXF 393 renal),growth (SF-268 CNS),growth (SF-295 CNS),growth (SF-539 CNS) [%],growth (UACC-257 melanoma) [%],growth (M14 melanoma),growth (NCI-H226 lung),growth (HOP-92 NSCLC)
CN(C)CCCn1c(=O)c2cc([N+](=O)[O-])ccc2c2cnc3[nH]ccc3c21,58.8,46.3%,45.1%,17.3%,17.9,41.5,7.2% (active),28%,50.5%,-32.4% (active),68.8%,65.5%,56.3%,45.9%,43.9%,50.9,87.2,67.6%,–,–
COc1cc2c(cc1OC)-c1cc(OC)c(OC)cc1C(CN(C)C)C2 (stereo unspecified),–,38.9% [100 µM],-57.2% [100 µM] (active),67.7% [100 µM],–,–,16.9% [100 µM],100% [100 µM],45.3% [100 µM],77.6% [100 µM],44.1% [100 µM],39.7% [100 µM],41.6% [100 µM],39% [100 µM],4.33% [100 µM] (active),–,–,69.5% [100 µM],18.4% [100 µM],21.4% [100 µM]
CC1(C)CC(=O)c2cc3c(N)c(C(=O)Nc4ccc(Cl)cc4)sc3nc2C1,105,114%,108%,–,95.8,97.6,98.7%,117%,103%,107%,119%,115%,116%,125%,100%,114,91.4,107%,–,–
O=C(Nc1cccc(C2=NCCN2)c1)c1ccc(N=Nc2ccc(C(=O)Nc3cccc(C4=NCCN4)c3)cc2)cc1,44.3,64.7%,42.3%,41.9%,36.2,33.9,69.2%,64.5%,59.1%,51.8%,29.7%,73.1%,105%,54.2%,82.4%,74,55.4,64.9%,–,–
NC(N)=N/N=C/c1cccc(Cl)c1Cl,86.9,96.9%,82.5%,64.2%,80.8,87.9,83.6%,-33.1% (active),69.3%,4.22% (active),94.9%,81.6%,81.3%,69.5%,109%,96.4,70.1,62.7%,–,–

# Source: PubChem BioAssay (NCI)
